Potency and outcome data for 27 compounds are collected here from PubChem BioAssay (NCATS).

Results filed as inconclusive are left out. Active and inactive are the calls of the source. Unless noted, the call rests on the fitted dose curve; in most records, active means well fitted curve in the direction sought with a large enough effect; inconclusive means small, poorly fitted or top-dose-only effect, or another doubt; inactive means no such curve, though single readings can be large; an effect the other way counts as inactive or inconclusive.

Assay [1] in a line: qHTS for differential inhibitors of proliferation of Plasmodium falciparum line D10 (AID 1877).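 Further: parasites grown with compound for 72 h before DNA staining.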 Further: potency means the concentration at half of the fitted maximal effect. A general note: qHTS replaces the single test concentration by a dilution series.
A short description of assay [2]: qHTS for differential inhibitors of proliferation of Plasmodium falciparum line Dd2 (AID 1882). Further: nearly all actives have a fitted effect of over 65% in size. Further: potency means the concentration at half of the fitted maximal effect. Particulars: Potency: Plasmodium falciparum Dd2 proliferation inhibition. Put shortly: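 RBC culture, 0.3% parasitemia / 2.5% Hct final; cpd added by pin tool in DMSO; 72 h, 37 C, 5% CO2; lysis buffer + SYBR Green I, o/n RT dark; FI 485/535; norm. to artemisinin 0.29 uM and DMSO.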

The nature of assay [3]: qHTS for differential inhibitors of proliferation of Plasmodium falciparum line HB3 (AID 1886).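 Further: parasites grown with compound for 72 h before SYBR Green readout.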 Further: potency means the concentration at half of the fitted maximal effect. Particulars: Potency: Plasmodium falciparum HB3 proliferation inhibition.
The target in assay [4] is Ferritin light chain (Equus caballus) (UniProt P02791). The assay is described as follows: qHTS Validation Assay for Identification of Novel General Anesthetics (AID 2323). Further: series mostly up to about 77 µM. Put shortly:
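Competitive displacement of profluorescent 1-aminoanthracene (1-AMA, 50% saturated solution in PBS) from 10 uM horse-spleen apoferritin. Compounds incubated 10 min at room temperature; fluorescence read at 380 nm excitation/535 nm emission, normalized to free 1-AMA and complex, fitted with four-parameter Hill equation.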

In assay [5] the target is ATP-dependent DNA helicase Q1 (Homo sapiens) (UniProt P46063). Description: qHTS Validation Assay for Inhibitors of RecQ-Like Dna Helicase 1 (RECQ1) (AID 2353). Put shortly: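 RECQ1T1 50 nM; forked duplex (20 bp + 30-nt ss tails) 200 nM, ATP 2 mM final; pH 8.0, 2 mM MgCl2, 2.5 ug/ml poly(dI-dC); 15 min compound preincubation; discontinuous kinetic read over 2 h at RT.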
Chain of ATP-dependent DNA helicase Q1 (Homo sapiens) (P46063 whole entry, looked up): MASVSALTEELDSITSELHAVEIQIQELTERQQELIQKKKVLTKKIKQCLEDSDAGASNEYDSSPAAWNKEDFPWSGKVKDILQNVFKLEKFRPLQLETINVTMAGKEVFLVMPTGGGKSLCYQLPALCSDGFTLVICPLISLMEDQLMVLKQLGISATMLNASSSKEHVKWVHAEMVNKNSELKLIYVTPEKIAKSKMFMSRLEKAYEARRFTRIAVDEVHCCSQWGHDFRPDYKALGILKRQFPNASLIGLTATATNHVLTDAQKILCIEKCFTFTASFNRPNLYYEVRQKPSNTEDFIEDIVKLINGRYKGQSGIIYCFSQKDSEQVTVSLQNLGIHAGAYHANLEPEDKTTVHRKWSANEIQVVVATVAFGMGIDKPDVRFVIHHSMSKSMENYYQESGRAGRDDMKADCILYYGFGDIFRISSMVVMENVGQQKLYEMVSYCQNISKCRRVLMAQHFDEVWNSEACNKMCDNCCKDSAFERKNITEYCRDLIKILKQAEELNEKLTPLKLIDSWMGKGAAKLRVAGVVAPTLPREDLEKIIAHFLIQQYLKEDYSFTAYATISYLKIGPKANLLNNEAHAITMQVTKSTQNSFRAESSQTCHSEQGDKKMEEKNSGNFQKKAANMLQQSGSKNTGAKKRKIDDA

Assay [6] in a line: qHTS Assay for Modulators of Human Peripheral Myelin Protein 22 (PMP22) Expression/Activity (AID 1967; active means well fitted curve in the direction sought with a large enough effect in the signal ratio; the % refers to the signal ratio). Put shortly:
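MSC80 mouse Schwann cells stably carrying Pmp22 promoter–green click beetle luciferase plus EF-alpha–red luciferase control were dosed for 24h at 37 °C. Dual-colour luminescence was filter-overlap corrected; %Activity came from green/red ratio versus untreated cells.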

A short description of assay [7]: qHTS for differential inhibitors of proliferation of Plasmodium falciparum line W2 (AID 1883).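 Further: parasites grown with compound for 72 h before lysis and staining.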 Further: potency means the concentration at half of the fitted maximal effect. Particulars: Potency: Plasmodium falciparum W2 proliferation inhibition.
The target of assay [8] is RecQ-like DNA helicase BLM (Homo sapiens) (UniProt P54132). The assay is described as follows: qHTS Validation Assay for Inhibitors of Bloom's syndrome helicase (BLM) (AID 2364). Put shortly:
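Forked 20-bp duplex substrate (200 nM, TAMRA/BHQ-2) plus 2 mM ATP added after 15 min compound preincubation with 50 nM enzyme, pH 8.0, poly(dI-dC) 2.5 ug/ml. Strand separation followed by fluorescence (525/598 nm) over 2 h, normalized to enzyme-free and DMSO controls.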

A short description of assay [9]: Cytometric Cell-Based qHTS for Inhibitors of the mTORC1 Signaling Pathway in MEF (Tsc2-/-, p53-/-) Cells (AID 2660).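 Further: Tsc2 and p53 null MEFs carrying empty vector with compound for 24 h; percent of cells above a phospho-rpS6 to PI ratio cutoff in each well; series mostly up to about 38 µM.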 Put shortly: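 Cells are plated, treated with compound for 24 hrs at 37 degree Celsius, then fixed, blocked and immunostained for phospho-rpS6 Ser235/236. Propidium iodide counterstain follows. Per-well % positive cells is derived from the PI-normalized phospho-S6 signal.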

Assay [10] can be described thus: qHTS Assay for Identification of Small Molecule Inducers of Hypoxia Response (AID 2120; active means well fitted curve in the direction sought with a large enough effect in the signal ratio, with a control signal flat, not every such curve was filed as active; the % refers to the signal ratio). Put shortly: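 Read-out: CCF4 FRET emission ratio 460nm/530nm (excitation 405nm), converted to %Activity, with AC50 fitted across a compound titration. ME-180 cells carried an HRE-driven beta-lactamase reporter; compound exposure 17 h, 37 degrees C.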

Chain of RecQ-like DNA helicase BLM (Homo sapiens) (P54132 whole entry, looked up): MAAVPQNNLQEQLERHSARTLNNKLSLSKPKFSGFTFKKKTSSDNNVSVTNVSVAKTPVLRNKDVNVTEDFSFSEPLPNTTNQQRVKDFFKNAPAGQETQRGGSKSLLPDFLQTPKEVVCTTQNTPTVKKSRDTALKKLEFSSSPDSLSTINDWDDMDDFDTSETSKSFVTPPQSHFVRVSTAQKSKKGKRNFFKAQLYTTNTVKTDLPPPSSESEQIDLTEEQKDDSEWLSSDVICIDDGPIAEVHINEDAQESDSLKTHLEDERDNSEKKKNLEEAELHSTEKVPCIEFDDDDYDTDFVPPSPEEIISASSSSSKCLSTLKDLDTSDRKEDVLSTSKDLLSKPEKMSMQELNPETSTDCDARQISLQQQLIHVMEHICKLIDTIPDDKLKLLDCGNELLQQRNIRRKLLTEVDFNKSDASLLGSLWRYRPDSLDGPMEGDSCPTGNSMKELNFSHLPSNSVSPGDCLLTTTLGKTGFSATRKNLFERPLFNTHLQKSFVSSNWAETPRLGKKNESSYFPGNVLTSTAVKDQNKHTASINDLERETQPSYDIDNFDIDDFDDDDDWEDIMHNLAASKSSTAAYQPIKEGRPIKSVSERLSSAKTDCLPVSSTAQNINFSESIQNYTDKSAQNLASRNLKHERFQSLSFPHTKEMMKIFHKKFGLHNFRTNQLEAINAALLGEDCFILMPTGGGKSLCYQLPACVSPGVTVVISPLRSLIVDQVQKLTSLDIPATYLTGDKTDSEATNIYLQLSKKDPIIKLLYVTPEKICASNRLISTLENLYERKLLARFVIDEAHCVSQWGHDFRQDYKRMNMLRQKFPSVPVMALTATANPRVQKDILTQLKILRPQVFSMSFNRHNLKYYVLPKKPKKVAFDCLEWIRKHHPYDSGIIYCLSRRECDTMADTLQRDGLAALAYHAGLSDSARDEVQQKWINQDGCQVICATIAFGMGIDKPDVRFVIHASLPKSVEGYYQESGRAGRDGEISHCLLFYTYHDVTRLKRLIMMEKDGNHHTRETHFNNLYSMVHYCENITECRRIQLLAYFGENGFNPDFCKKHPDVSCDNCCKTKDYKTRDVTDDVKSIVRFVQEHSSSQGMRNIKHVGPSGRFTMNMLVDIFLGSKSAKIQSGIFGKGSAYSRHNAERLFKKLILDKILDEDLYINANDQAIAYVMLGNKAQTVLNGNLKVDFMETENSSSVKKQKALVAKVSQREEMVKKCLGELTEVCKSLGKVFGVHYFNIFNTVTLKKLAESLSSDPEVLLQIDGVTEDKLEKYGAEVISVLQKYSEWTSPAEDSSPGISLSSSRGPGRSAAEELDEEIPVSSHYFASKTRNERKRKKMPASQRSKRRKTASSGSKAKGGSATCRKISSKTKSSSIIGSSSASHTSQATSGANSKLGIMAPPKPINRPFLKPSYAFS
Chain of Ferritin light chain (Equus caballus) (P02791 2-175 limits assumed): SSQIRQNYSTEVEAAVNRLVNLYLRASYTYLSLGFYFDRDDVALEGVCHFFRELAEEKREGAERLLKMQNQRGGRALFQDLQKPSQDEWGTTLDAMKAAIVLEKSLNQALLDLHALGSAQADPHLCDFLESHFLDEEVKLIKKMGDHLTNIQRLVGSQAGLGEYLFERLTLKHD

Consider `COCCc1ccc(OCC(O)CNC(C)C)cc1` (configuration not stated), for which the Potency result in [1], in [2], in assay [3] and in [5] was “inactive” in each case. Also, the result in [4] was inactive.

In the case of `O=C(O)CP(=O)(O)O`, the Potency result in assay [1], in [2], in assay [3] and in [5] was “inactive” in each case. The result in assay [6] and in assay [4] was inactive.

`Fc1ccc(C(c2ccc(F)cc2)N2CCN(C/C=C/c3ccccc3)CC2)cc1`: the Potency in assay [1] was 11.2 µM (active); in assay [2] it was 12.6 µM (active); in assay [7] it was 3.98 µM (active); in assay [3], 10 µM (active). In addition, the Potency entry in [5] was “inactive”.

Take `c1cc(CN2CCCCC2)cc(OCCCNc2nc3ccccc3s2)c1`: the Potency was 8.91 µM (active) in assay [1], 7.08 µM (active) in assay [2], 2.51 µM (active) in assay [7] and 11.2 µM (active) in assay [3]. In addition, the Potency entry in [5] and in assay [8] was “inactive” throughout.

Take `CCn1ccnc1CC1COc2ccccc2O1` (configuration not stated): the Potency result in assay [1], in assay [2], in [5] and in [8] was “inactive” throughout. In addition, in [7], the Potency is 10 µM (active). For the same compound, in assay [9], the compound was classed as inactive.

For the compound `COC(=O)[C@H]1[C@H]2C[C@@H]3c4[nH]c5cc(OC)ccc5c4CCN3C[C@H]2C[C@@H](OC(=O)c2cc(OC)c(OC)c(OC)c2)[C@@H]1OC`, the Potency in assay [1] is 2.82 µM (active); in assay [2] it was 2.24 µM (active); in assay [7], 0.891 µM (active); in [3] it was 1.26 µM (active). In addition, the Potency result in assay [5] is “inactive”. Moreover, in [9], the call was inactive.

As for `O=C(CCCN1CCC(O)(c2cccc(C(F)(F)F)c2)CC1)c1ccc(F)cc1`, the Potency was 12.6 µM (active) in assay [1], 3.98 µM (active) in assay [2], 2.24 µM (active) in assay [7] and 10 µM (active) in [3]. Besides, the Potency result in assay [5] and in assay [8] was “inactive” in each case. The call in assay [9] was inactive.

`CC(=O)Nc1nnc(S(N)(=O)=O)s1`: the Potency result in assay [1], in [2], in assay [7], in assay [3] and in [5] was “inactive” each time. Besides, the call in [4] and in [9] was inactive.

For `Cc1nc2sccn2c(=O)c1CCN1CCC(=C(c2ccc(F)cc2)c2ccc(F)cc2)CC1`, the Potency in [1] was 10 µM (active); in assay [2], 7.94 µM (active); in assay [7], 10 µM (active); in assay [3] it was 11.2 µM (active). The compound was classed as inactive in assay [4] and in [9]. Moreover, in assay [5], the Potency result was “inactive”.

In the case of `CO[C@@]1(NC(=O)CSCC#N)C(=O)N2C(C(=O)O)=C(CSc3nnnn3C)CS[C@@H]21`, the Potency entry in [1], in assay [2], in assay [3] and in assay [5] was “inactive” throughout. In assay [4], the compound was called inactive.

As for `c1ccc2c(c1)CCCC2C1=NCCN1` (configuration not stated), the Potency entry in assay [1], in assay [2], in [3] and in assay [5] was “inactive” throughout. Further, the outcome in assay [6], in assay [4] and in [9] was inactive.

`NC/C=C/C(=O)O`: the Potency entry in assay [1], in assay [2], in [7], in assay [3] and in [5] was “inactive” throughout. In addition, in assay [9], the call was inactive.

For the compound `COc1cc2c(cc1OC)-c1cc(=Nc3c(C)cc(C)cc3C)n(C)c(=O)n1CC2`, the Potency is 3.98 µM (active) in assay [1], 8.91 µM (active) in assay [2], 3.55 µM (active) in assay [7] and 3.55 µM (active) in [3]. Besides, the Potency result in assay [5] is “inactive”. Besides, in assay [9], the outcome was inactive.

For the compound `C[n+]1cc2c3c(ccc2c2ccc4cc5c(cc4c21)OCO5)OCO3`, the Potency in [1] is 3.55 µM (active); in [2] it was 6.31 µM (active); in [7] it was 2.51 µM (active); in assay [3], 3.16 µM (active). Moreover, the Potency entry in [5] is “inactive”.

Regarding `CSc1ccc(C(=O)c2[nH]c(=O)[nH]c2C)cc1`, the Potency entry in [1], in assay [2], in assay [7] and in assay [5] was “inactive” throughout. In addition, the result in assay [4] was inactive.

In the case of `Nc1nc(N)c2nc(-c3ccccc3)c(N)nc2n1`, the Potency is 2.51 µM (active) in assay [1], 15.8 µM (active) in [7] and 12.6 µM (active) in assay [3]. Moreover, the Potency entry in assay [2], in [5] and in assay [8] was “inactive” throughout. Besides, in assay [9], the call was inactive.

Turning to `CCN(CC)CCNC(=O)c1cc(S(C)(=O)=O)ccc1OC`, the Potency entry in assay [1], in assay [2], in [7], in assay [3] and in assay [5] was “inactive” in each case. Besides, the compound was called inactive in [4] and in [9].

For the compound `NC(=O)N1c2ccccc2C=Cc2ccccc21`, the Potency result in assay [1], in [2], in assay [3], in assay [5] and in assay [8] was “inactive” each time. Besides, the outcome in assay [10] and in [9] was inactive.

Consider `CN(C)C(=O)Oc1ccc[n+](C)c1`, for which the Potency result in assay [1], in assay [2], in assay [7], in [3], in [5] and in assay [8] was “inactive” each time. Besides, the call in [9] was inactive.

As to `Cc1ccc(Cl)c(Nc2ccccc2C(=O)O)c1Cl`, the Potency result in assay [1], in [2], in [7], in assay [3] and in assay [5] was “inactive” each time. Further, the compound was classed as inactive in [9].

On to `C[N+](C)(C)CCOC(=O)CCC(=O)OCC[N+](C)(C)C`, for which the Potency result in assay [1], in assay [2], in assay [7], in assay [3] and in assay [5] was “inactive” each time. Besides, the compound was called inactive in assay [4] and in assay [9].

`CC(C(=O)O)c1ccc(CC2CCCC2=O)cc1` (configuration not stated): the Potency entry in [1], in assay [2], in assay [3], in assay [5] and in [8] was “inactive” in each case. Further, the outcome in [6], in [4] and in [9] was inactive.

Consider `CCCN1C[C@H](CSC)C[C@@H]2c3cccc4[nH]cc(c34)C[C@H]21`, for which the Potency in assay [1] is 11.2 µM (active); in assay [7] it was 4.47 µM (active). The Potency result in [5] is “inactive”. In assay [9], the call was inactive.

In the case of `CCc1cccc(N(C)C(N)=Nc2cccc3ccccc23)c1`, the Potency in assay [1] is 14.1 µM (active); in [7], 0.631 µM (active); in assay [3], 11.2 µM (active). Further, the Potency result in [5] and in [8] was “inactive” throughout. Also, in [9], the compound was classed as inactive.

Turning to `COc1ccc(CN(CCN(C)C)c2ccccn2)cc1`, the Potency entry in [1], in assay [3] and in assay [5] was “inactive” in each case. In addition, the Potency in assay [7] is 5.62 µM (active).

Regarding `CN(C)C/C=C(/c1ccc(Br)cc1)c1cccnc1`, the Potency in assay [1] was 11.2 µM (active); in [7], 7.08 µM (active). The Potency entry in [5] and in assay [8] was “inactive” in each case. The compound was called inactive in assay [9].

Turning to `Cc1cc(C)c(/C=C2\C(=O)Nc3ccccc32)[nH]1`, the Potency entry in assay [1], in assay [2] and in assay [3] was “inactive” in each case. Also, the result in [4] and in assay [9] was inactive.
